# An excerpt weighted towards active compounds, which were near 15% of everything screened.
# HCV inh: inhibitors of hepatitis C virus infection | Potency, µM (top dose mostly 41.8 µM), without a hit: at the highest dose activity change, negative = inhibition, most hits filed as inhibitors | Huh7.5.1 HCVcc-Cre infection, luciferase reporter, 44 h | 3.4% of 340,000 active; also: potency is read from the fitted curve at half-maximal effect; % is scaled to controls: 0 for no effect and ±100 for the full control effect
#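 Luciferase read-out (15 sec integration) after a 15 min room-temperature substrate step quantifies HCVcc-Cre infection. Cells, 1,000 per well, had compound added 4 h post-plating, then virus at ~0.5 moi, and were cultured 44 h.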
# Sm TGR inh: S. mansoni TGR enzyme inhibition. AID 485364. Q962Y6. purified TGR, DTNB reduction, TNB absorbance 405 nm. 3% of 360,000 active. Potency, µM (top dose mostly 114 µM), inactives show at the highest dose activity change, negative = inhibition, hits mostly inhibitors; also: potency is read from the fitted curve at half-maximal effect; % is scaled to controls: 0 for no effect and ±100 for the full control effect; nearly all actives have a fitted effect of over 60% in size
#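 TGR 20 nM + NADPH 100 uM (dispensed conc.), cpd preinc 15 min RT; start with NADPH (500 uM addition) then DTNB (15 mM addition). Kinetic TNB absorbance, 405 nm filter. Four-parameter Hill fit across titration.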
# HCMV inh: inhibitors of human cytomegalovirus. 4.5% of 410,000 active. HFF cells, HCMV-luciferase reporter, 72 h; active compounds read low. activity change, negative = inhibition, % at 57.5 µM; in the data active = activity change below about -60%; inconclusive = no clear call, values can overlap the other calls; inactive = above about -39%; also: % is scaled to controls: 0 for no effect and ±100 for the full control effect
#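 Screen run at 2 compound doses on HFFs infected with reporter HCMV, MOI 1 PFU/cell. Luciferase activity from cell lysates at 72 h post infection gave inhibition relative to buffer-only and Salinomycin wells.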
# Pf growth 96h: P. falciparum growth inhibition at 96 hours. 6.9% of 320,000 active. P. falciparum luciferase reporter growth, 96 h. Potency, µM (series often up to 28.7 µM), inactives show at the top dose activity change, negative = inhibition, usual class: inhibitors; also: potency is read from the fitted curve at half-maximal effect; % is scaled to controls: 0 for no effect and ±100 for the full control effect
#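 Compounds incubated with erythrocytes infected by luciferase-expressing P. falciparum (2% hematocrit, 0.05% parasitemia final) for 96 hours, 37 C in 5% CO2. Growth inhibition scored as decreased luciferase luminescence.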
# Pf growth 48h: inhibits P. falciparum growth in the first generation, 48 h | Potency, µM (series often up to 28.7 µM), for inactives: at the top dose activity change, negative = inhibition, actives largely listed as inhibitors | P. falciparum luciferase growth in erythrocytes, 48 h | 5.9% of 310,000 active; also: potency is read from the fitted curve at half-maximal effect; % is scaled to controls: 0 for no effect and ±100 for the full control effect
#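 Growth was read as firefly luciferase luminescence after a 48 h, 37 C, 5% CO2 exposure of compounds to reporter-bearing P. falciparum cultures (0.1% parasitemia, 2% hematocrit final) in Albumax-supplemented RPMI 1640.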
# SARS PLpro yeast: SARS-CoV PLP inhibition in yeast | 0.19% of 330,000 active | Potency, µM (titrated, usually from 32.9 µM), without a hit: at the top dose activity, positive = growth rescue, most hits filed as activators | S. cerevisiae expressing SARS-CoV PLpro, growth rescue; calls by dose curve; also: potency is read from the fitted curve at half-maximal effect; 0% is about no effect; nearly all actives have a fitted effect of over 55% in size
# Starred values were filed as active, the others as inactive; ? = inconclusive; / = not tested or not shown; ! = not active in a repeat; [ ] = dose if it differs, or a comment. Unless noted, calls follow the shape of the dose curve; as a rule, active = well fitted curve in the direction sought with a large enough effect; inconclusive = small, poorly fitted or top-dose-only effect, or another doubt; inactive = no such curve, though single readings can be large; an effect the other way counts as inactive or inconclusive.
SMILES,HCV inh,Sm TGR inh,HCMV inh,Pf growth 96h,Pf growth 48h,SARS PLpro yeast
CCOc1ccc(NC(=O)CSc2nccn(-c3ccc4c(c3)OCCO4)c2=O)cc1,-1.1%,-12.4%,-21.1,?,?,3.2%
O=C1CSC(c2cn(-c3ccccc3)nc2-c2ccc3c(c2)OCCO3)N1CCN1CCOCC1 (configuration not stated),-16.6%,2.9%,-10.8,1.7%,8.28µM*,-2.6%
O=c1[nH]cnc2c1c(-c1ccccc1)cn2-c1cccc(Cl)c1,8.7%,0.0%,-25.9,?,-23.2%,-52.2%
O=C1Nc2ccccc2Nc2ccc([N+](=O)[O-])cc21,4.2%,-15.6%,-6.1,-1.1%,-30.0%,1.1%
O=C(c1ccncc1)c1ccc(N2CCN(C3CC(=O)N(Cc4ccccc4)C3=O)CC2)cc1 (configuration not stated),?,-9.2%,-63.5*,46.6%,?,-17.6%
O=C(C1CCCN1S(=O)(=O)c1cccc2nsnc12)N1CCN(c2ccccc2)CC1 (configuration not stated),14.5%,-1.6%,/,2.3%,11.7%,0.5%
CCOC(=O)c1c(C)[nH]c(C)c1S(=O)(=O)NCC(=O)N1CCN(c2cc(Cl)ccc2C)CC1,/,1.1%,-21.3,/,/,/
CC(=O)Nc1ccccc1OCC(=O)NC(C)c1ccccc1 (configuration not stated),1.2%,-1.0%,76.2,-8.7%,2.1%,-8.2%
CCCOc1ccc(N2C(=O)CC(N(O)c3ccccc3)C2=O)cc1 (configuration not stated),-2.5%,?,42.4,46.9%,51.3%,-0.6%
O=C1NCCc2c1[nH]c1c(Cl)ccc(Cl)c21,11.2µM*,-1.5%,-33.9,-1.3%,32.3%,-0.5%
O=C(Nc1ccccc1Cl)Nc1cccnc1Cl,?,5.0%,-61.5*,?,14.2%,2.0%
Cc1ccc(S(=O)(=O)N2CCN(Cc3ccccc3)CC2)cc1,-16.9%,15.2%,-60.3*,3.3%,12.0%,-0.4%
COc1ccccc1Nc1ncnc2c1c(C)c(C)n2CCCN(C)C,3.98µM*,30.0%,119.9,0.0%,0.0%,-2.3%
O=C(Nc1ccccc1)C1=C[C@@H](c2ccccc2)C[C@@H](OCc2ccc(CO)cc2)O1,-24.2%,-25.6%,54.4,4.2%,32.3%,-2.9%
OCC1(Cc2ccc(Cl)cc2)CCN(CCCc2ccccc2)CC1,12.6µM*,-4.6%[57.1 µM],-8.8,3.0%,?,0.8%
O=C(CNC(=O)Cc1ccccc1)N=Nc1c(O)[nH]c2ccccc12,-17.4%,3.0%,-15.7,48.1%,-4.0%,-4.0%
CCC(C)NC(=O)c1ccc(CSCc2cccc(F)c2)o1 (configuration not stated),?,-5.8%,17.5,?,/,-1.8%
COC(=O)c1ccc2c(=O)n(CCN3CCOCC3)c(SCC(=O)Nc3ccc(C)cc3)nc2c1,-8.0%,-14.3%,7.4,11.7µM*,0.0%,3.5%
Cc1cc(C)cc(N2C(=O)CC(Sc3nnnn3-c3ccccc3)C2=O)c1 (configuration not stated),/,5.01µM*,7.2,39.9%,14.6%,-31.6%
O=S(=O)(/N=C/c1c(O)ccc2ccccc12)c1cccs1,/,0.0%,8.8,0.4%,/,2.3%
Cc1ccc(NC(=O)c2cc(-c3cc(Cl)ccc3C)n[nH]2)cc1NS(C)(=O)=O,/,/,-82.8*,/,/,/
C/C(=N\Nc1cc(C)nc(NCc2ccccc2)n1)c1cccc([N+](=O)[O-])c1,2µM*,9.6%,0.5,?,?,-0.1%
Cc1ccc(CN2C(=O)c3ccccc3Sc3ccc(C(=O)NCc4ccco4)cc32)cc1,/,2.2%,-65.9*,/,/,/
CN1CCC(=C2c3ccccc3C=Cc3ccccc32)CC1,?,-0.4%,30.7,?,11.7µM*!,4.6%
CCCOc1ccc(Cn2c(C)nc([N+](=O)[O-])c2SCC(O)COC)cc1[N+](=O)[O-] (configuration not stated),-17.2%,42.0%,-37.1,10.4µM*,?,-0.9%
SMILES,HCV inh,Sm TGR inh,HCMV inh,Pf growth 96h,Pf growth 48h,SARS PLpro yeast
COc1ccc(-c2ccc(SCC(=O)NCc3ccco3)nn2)cc1OC,-0.8%,?,41.2,5.22µM*,13.9%,5.0%
CCOCCCn1c(SCC(=O)Nc2ccccc2CC)nc2ccccc2c1=O,/,-3.7%,-25.3,/,/,/
COc1cccc(N2CCN(C(=O)c3cccc(N4C(=O)NC5CC4(C)Oc4c(OC)cccc45)c3)CC2)c1 (configuration not stated),-3.9%,-13.7%,-29.3,-17.6%,?,-1.6%
Cc1nnc(NC(=O)C2CCN(S(=O)(=O)c3ccc(F)c(Cl)c3)CC2)o1,15.3%,-7.2%,-34.2,14.7µM*,6.57µM*,-15.4%
COC(=O)c1ccc(NC(=O)CCCCCn2nnc3ccccc3c2=O)cc1,-17.4%,-2.8%,-6.2,3.29µM*,5.22µM*,-3.3%
COc1ccc(NC(=O)CSc2c3c(nc4cc(Cl)ccc24)CCCC3)cc1OC,?,1.0%,55.0,22.8%,1.6%,-12.3%
Cc1cc(=O)oc2cc3oc(=O)cc(C)c3cc12,8.8%,0.9%,31.1,4.65µM*,3.0%,-3.8%
COc1ccc(NC(=O)Cn2c(=O)n(-c3ccc(OC)c(OC)c3)c(=O)c3ccccc32)cc1,/,-0.4%,34.8,/,/,/
CCCn1nnc(NC(=S)NC(=O)c2cccs2)n1,1.3%,-33.9%,-10.2,-79.0%,39.6%,-5.6%
NC(=O)COC(=O)c1cc(=O)[nH]c2ccccc12,10µM*,16.1%,-33.8,10.1%,14.4%,1.1%
COCCN(C(=O)COC(=O)C1CCCCC1)c1c(N)n(Cc2ccccc2)c(=O)[nH]c1=O,/,/,-9.8,/,/,/
Cc1ccc(C)c(N(CC(=O)NC2CCCC2)C(=O)c2oc(C(C)(C)C)cc2C)c1,?,-0.1%,-67.5*,?,?,-34.8%
O=C(NCc1cccc(C(F)(F)F)c1)N1CCN(C(=O)c2ccccc2)CC1,-5.4%,/,10.1,/,/,-1.9%
COc1ccc(C(=O)CC(=O)C(=O)Nc2ccccc2)cc1,9.9%,-11.8%,37.2,-2.8%,9.8%,1.0%
COC(=O)CCCN1C(=O)NC(c2ccc(-c3ccccc3)cc2)C(C(=O)OCc2ccccc2)=C1C (configuration not stated),?,/,4.1,/,/,27.6%
